# Calls of active or inactive are those of the source.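 The calls were made as follows: active = compounds that lower survival of HCT116 colon cancer cells in the luminescence readout, no numeric limit stated; inactive = the rest.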 Non-standard residues stand in square brackets, D forms with d. Residues, ends and D or L forms follow the SMILES beside them. pGlu = O=C1CC[C@@H](C(=O)O)N1
# Test: HCT116 colon cancer cell growth inhibition, primary screen, CellTiter-Glo luminescence, NPC library (AID 1117342)
# Conditions: at 20 µM (top of the series)
row,Structure (SMILES),inhibition of viability
1,Cc1cccc(C)c1NC(=O)CN(CC(=O)O)CC(=O)O,2.2% (inactive)
2,CCCCCCCCCCOCC(O)CN (centres undefined),84.7% (active)
3,Nc1ccc([N+](=O)[O-])c(C(F)(F)F)c1,26.5% (inactive)
4,CC1(C)OC[C@@H]2O[C@@]3(C(=O)O)OC(C)(C)O[C@H]3[C@@H]2O1,-1.6% (inactive)
5,CC(O)CCCCn1c(=O)c2c(ncn2C)n(C)c1=O (centres undefined),0.8% (inactive)
6,CC(=O)OC[C@H]1O[C@@](COC(C)=O)(O[C@H]2O[C@H](COC(C)=O)[C@@H](OC(C)=O)[C@H](OC(C)=O)[C@H]2OC(C)=O)[C@@H](OC(C)=O)[C@@H]1OC(C)=O,3.93% (inactive)
7,CCc1oc2ccccc2c1C(=O)c1cc(I)c(O)c(I)c1,99% (active)
8,CCCCC(C)(O)CC=C[C@H]1[C@H](O)CC(=O)[C@H]1CCCCCCC(=O)OC (some centres undefined),-12.9% (inactive)
9,O=C1c2ccccc2CCc2ccccc21,4.6% (inactive)
10,Nc1c(NC/C=C\COc2cc(CN3CCCCC3)ccn2)c(=O)c1=O,8.6% (inactive)
11,Oc1ccccc1-c1nnco1,12.2% (inactive)
12,C=CCNc1nc(NCC=C)nc(N2CCN(C(c3ccc(F)cc3)c3ccc(F)cc3)CC2)n1,49.1% (inactive)
13,O=Cc1ccccc1C=O,-1.7% (inactive)
14,CC(=O)OC[C@H]1O[C@@H](n2ncc(=O)[nH]c2=O)[C@H](OC(C)=O)[C@@H]1OC(C)=O,16.2% (inactive)
15,Oc1cccc(O)c1O,45.7% (inactive)
16,CCCC(=O)O[C@]1(C(=O)CC)CC[C@H]2[C@@H]3CCC4=CC(=O)CC[C@]4(C)[C@H]3[C@@H](O)C[C@@]21C,18.1% (inactive)
17,OCCCc1ccccc1,-1.15% (inactive)
18,CC(C)C(=O)Nc1cccc(C2CN3CCSC3=N2)c1 (centres undefined),4.17% (inactive)
19,CCNC(=O)[C@@H]1CCCN1C(=O)[C@H](CCCN=C(N)N)NC(=O)[C@H](CC(C)C)NC(=O)CNC(=O)[C@H](Cc1ccc(O)cc1)NC(=O)[C@H](CO)NC(=O)[C@H](Cc1c[nH]c2ccccc12)NC(=O)[C@H](Cc1cnc[nH]1)NC(=O)[C@@H]1CCC(=O)N1 ([pGlu]HWSYGLRP-NHEt),33% (inactive)
20,CN1CC(O)c2cc(N=NC(N)=O)c(O)cc21 (centres undefined),-4.6% (inactive)

row,Structure (SMILES),inhibition of viability
1,C[C@@H]1C[C@H]2[C@@H]3CCC4=CC(=O)C=C[C@]4(C)[C@@]3(F)[C@@H](O)C[C@]2(C)[C@@]1(O)C(=O)COC(=O)c1ccncc1,-4.43% (inactive)
2,c1ccc2[nH]ccc2c1,-34.9% (inactive)
3,O=C(O)COc1nn(Cc2ccccc2)c2ccccc12,8.1% (inactive)
4,C[C@]12C=CC(=O)C=C1[C@@H](F)C[C@@H]1[C@@H]2[C@@H](O)C[C@@]2(C)[C@H]1CC[C@]2(O)C(=O)CO,5% (inactive)
5,O=S(=O)(O)CC(S)CS (centres undefined),4.3% (inactive)
6,CCOC(=O)c1ccc(NC(=O)CN2CCCCC2)cc1,50.7% (active)
7,CN1[C@@H]2CC[C@H]1CC(NC(=O)n1c(=O)[nH]c3ccccc31)C2 (some centres undefined),23.7% (inactive)
8,Cc1cn([C@@H]2O[C@H](CO)[C@@H](O)[C@H]2F)c(=O)[nH]c1=O,4.6% (inactive)
9,Cc1ccc(O)c2ncccc12,33% (inactive)
10,OCc1ccc(Cl)cc1Cl,-2.7% (inactive)
11,CN(C)[C@@H]1C(=O)C(C(N)=O)=C(O)[C@@]2(O)C(=O)C3=C(O)c4c(O)cccc4C[C@H]3C[C@@H]12,75.5% (active)
12,CCS(=O)(=O)c1ccc(OC)c(C(=O)OC)c1,7.3% (inactive)
13,OC[C@H]1O[C@@H](n2cnc3c(=S)nc[nH]c32)[C@H](O)[C@@H]1O,84.2% (active)
14,NS(=O)(=O)c1cc(-c2nn[nH]n2)c(NCc2cccs2)cc1Cl,-19.7% (inactive)
15,Cc1cc(CCCOc2c(C)cc(-c3noc(C(F)(F)F)n3)cc2C)on1,68.5% (active)
16,Cc1c(C)n(Cc2ccccc2)c2ccc(C(=O)OCCN(C)C)cc12,98.9% (active)
17,O=C1NC(c2ccccc2)(c2ccccc2)C(=O)N1COP(=O)(O)O,-8.63% (inactive)
18,CC(C)=CCC/C(C)=C/CC/C(C)=C/C(=O)OCC(=O)[C@@]1(O)CC[C@H]2[C@@H]3CCC4=CC(=O)C=C[C@]4(C)[C@H]3[C@@H](O)C[C@@]21C,98.2% (active)
19,O=C1CC[C@H](C(=O)N2CCCCC2)N1,0.8% (inactive)

# From PubChem BioAssay
